Data reported in article PMC4336329 (PLoS ONE, 2015).
Screen size: about 310,000 compounds; about 14,000 (4.5%) showed an effect of 50% or more. The effect is printed as a negative number. Shown is part of a subset that was picked to be rich in strong results.

target: human ether-à-go-go-related gene (hERG) potassium channel (human, UniProt Q12809); test: primary screen, population patch clamp on CHO cells stably expressing hERG; higher = less effect of the substance
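Note: peak tail current of the secondary pulse compared with the same well before compound.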

Chain of human ether-à-go-go-related gene (hERG) potassium channel (Q12809 whole entry, looked up): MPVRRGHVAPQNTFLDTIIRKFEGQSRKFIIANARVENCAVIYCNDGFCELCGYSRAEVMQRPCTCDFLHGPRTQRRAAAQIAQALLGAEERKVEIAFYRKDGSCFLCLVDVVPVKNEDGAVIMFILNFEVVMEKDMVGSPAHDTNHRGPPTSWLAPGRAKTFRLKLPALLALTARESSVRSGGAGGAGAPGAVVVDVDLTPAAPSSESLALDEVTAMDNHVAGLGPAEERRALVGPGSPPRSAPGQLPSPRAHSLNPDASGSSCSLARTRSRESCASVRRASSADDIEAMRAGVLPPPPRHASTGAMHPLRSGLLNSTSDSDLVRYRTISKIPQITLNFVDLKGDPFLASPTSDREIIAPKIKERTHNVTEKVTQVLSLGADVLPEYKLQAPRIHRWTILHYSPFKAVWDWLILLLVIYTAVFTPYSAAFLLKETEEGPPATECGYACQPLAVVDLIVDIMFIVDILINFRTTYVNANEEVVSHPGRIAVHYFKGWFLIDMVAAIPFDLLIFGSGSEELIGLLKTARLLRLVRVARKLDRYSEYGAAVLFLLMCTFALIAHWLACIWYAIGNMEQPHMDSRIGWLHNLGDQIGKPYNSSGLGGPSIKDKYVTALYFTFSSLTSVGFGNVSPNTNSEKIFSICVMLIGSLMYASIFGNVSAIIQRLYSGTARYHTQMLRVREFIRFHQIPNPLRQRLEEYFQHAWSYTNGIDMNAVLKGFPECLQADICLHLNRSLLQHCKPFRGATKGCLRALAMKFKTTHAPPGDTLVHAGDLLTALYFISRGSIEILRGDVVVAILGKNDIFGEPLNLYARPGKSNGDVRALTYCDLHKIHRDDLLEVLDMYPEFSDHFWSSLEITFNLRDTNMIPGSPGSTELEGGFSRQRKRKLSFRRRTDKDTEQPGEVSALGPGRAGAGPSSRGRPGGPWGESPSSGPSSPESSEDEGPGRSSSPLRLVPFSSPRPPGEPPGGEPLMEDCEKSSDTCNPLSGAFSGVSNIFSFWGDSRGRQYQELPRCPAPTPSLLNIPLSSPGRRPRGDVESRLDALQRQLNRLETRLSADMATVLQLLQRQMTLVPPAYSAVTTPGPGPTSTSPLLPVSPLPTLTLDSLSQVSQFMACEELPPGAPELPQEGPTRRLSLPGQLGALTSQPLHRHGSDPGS

| Structure (SMILES) | hERG current change (%, negative = inhibition) at 10uM [%] |
| --- | --- |
| CCCOc1ccccc1N/C(N)=N/c1nc(C)cc(C)n1 | -85.8 |
| Cc1cccc(-c2n[nH]c(=S)n2Cc2ccccc2)c1 | -2.87 |
| CCc1ccc2[nH]c(=O)c(CN(Cc3ccccc3OC)C(=O)Nc3ccccc3OC)cc2c1 | 3.47 |
| CNC(=S)NNC(=O)c1c(C)nc2cc(C)ccn12 | 7.15 |
| COc1ccc(-c2ccc(C(=O)C3CC3)cc2)cc1 | 14.7 |
| COc1ccc(S(=O)(=O)N2CCN(c3nc(C)cc(C)n3)CC2)cc1 | 2.96 |
| COc1cc(OC)nc(Oc2ccccc2C(=O)Oc2cccc(C)c2)n1 | 7.95 |
| FC(F)Sc1ccc(-n2cc(-c3ccccc3)[n+]3c2CCC3)cc1.[Br-] | -77.9 |
| CCOC(=O)c1c(C)nn(-c2ccc(NC(=O)c3cccs3)cc2)c1C | 16.8 |
| Cc1nnc(-c2cnn(-c3ccccc3)c2N)n1Cc1ccccc1 | -1.94 |
| COc1cccc(CN2CCC(n3nccc3NC(=O)CCOc3ccccc3)CC2)c1O | -61.5 |
| CC(C)c1csc(CN2CCC(CO)(Cc3cccc(F)c3)CC2)n1 | -17.3 |
| Cl.O=C(CN1CCOCC1)Nc1ccc(OC(F)(F)F)cc1 | -8.1 |
| CC(=O)Nc1cccc(C(=O)NC(C)c2ccc(-n3ccnc3)cc2)c1 (stereo not drawn) | -0.474 |
| CN1CCN(C(c2ccccc2)c2ccccc2)CC1.Cl | -12.1 |
| CC(C)(C)OC(=O)N1CCC(c2cc(-c3cccs3)n[nH]2)CC1 | -1.2 |
| O=C(O)CCn1c(=S)oc2ccccc21 | -0.618 |
| O=[N+]([O-])c1ccc(N2CCN(c3ccc([N+](=O)[O-])cc3CO)CC2)c(CO)c1 | -64.7 |
| O=C(c1csc2c1CCCC2)N1CCN(c2ncccn2)CC1 | -25.1 |
| COc1cccc(OCc2cc(C(=O)N(C)Cc3nc4ccccc4[nH]3)no2)c1 | -37.1 |

| Structure (SMILES) | hERG current change (%, negative = inhibition) at 10uM [%] |
| --- | --- |
| COc1ccc(CN(C)C2CCCCC2)cc1 | -25.1 |
| O=C1CS/C(=N/N=C/c2ccccc2)N1c1ccc(O)cc1 | 17.6 |
| CCCn1ncc(CN2CCC(n3nccc3NC(=O)CCc3ccccc3)CC2)c1C | -26.2 |
| Cc1onc(-c2ccccc2)c1CNC(=O)C1COc2ccccc2O1 (stereo not drawn) | -23 |
| COc1ccc(NC(=O)C23CC4CC(C2)CC(n2cnc(Br)n2)(C4)C3)cc1Cl | 3.08 |
| COc1ccc(Br)c(C(=O)N2CCN(S(=O)(=O)/C=C/c3ccccc3)CC2)c1 | -58.8 |
| Cc1ccc(-n2c(=O)[nH]cc(C(=O)Nc3ccc4c(c3)OCCO4)c2=O)cc1C | -5.33 |
| CCCCOC(=O)C1=C(C)NC(=O)NC1c1ccccc1 (stereo not drawn) | 6.12 |
| C/C(=N/NC(=O)c1ccc(Cl)cc1Cl)c1cccnc1 | 16.4 |
| COc1ccc(C(CCNC(C)c2ccccc2)c2ccc(F)cc2)cc1 (stereo not drawn) | -54.6 |
| CCCn1c2ccccc2c2cnn(CC(=O)NC3CCC(C)CC3)c(=O)c21 (stereo not drawn) | 9.11 |
| COc1ccc(Br)cc1/C=C(\C(=O)O)c1ccc(S(=O)(=O)N2CCCCC2)s1 | 0.483 |
| CCCCn1c(SCC(N)=O)nc2c(sc3ccccc32)c1=O | -12.4 |
| Cc1cc(S(=O)(=O)N2CCOCC2)ccc1OCC(=O)NCC1CCCO1 (stereo not drawn) | -0.633 |
| CCCCCCCN1CCC(=O)N([C@H](CO)c2ccccc2)CC1 | -63.7 |
| Cc1ccc(S(=O)(=O)N2CCCCC2)cc1NC(=O)COC(=O)C1CC2C=CC1C2 (stereo not drawn) | -62 |
| COc1ccc(/C=C/C(=O)O)cc1S(=O)(=O)NCC1CCCO1 (stereo not drawn) | 14.1 |
| c1cc(-c2nnc3n2CCC3)[nH]n1 | 12.5 |
| CCCCn1c(=O)c(F)cn(Cc2ccc(OC)c([N+](=O)[O-])c2)c1=O | -25.2 |
| O=S(=O)(Nc1ccccc1)c1ccc2c(c1)CCO2 | 11 |

| Structure (SMILES) | hERG current change (%, negative = inhibition) at 10uM [%] |
| --- | --- |
| Cc1nc2nc[nH]n2c(=O)c1CCOC(=O)c1ccccc1F | 20.7 |
| CSc1cccc(NC(=O)C2CCN(C(=O)c3ccccc3C)CC2)c1 | -18.7 |
| O=C(CSc1nc2c(cnn2-c2ccc(F)cc2)c(=O)[nH]1)N1CCCc2ccccc21 | 10.1 |
| Cc1ccc(C2NC(=S)NC3=C2N2CCC3CC2)cc1 (stereo not drawn) | 1.2 |
| Cc1onc(-c2ccccc2Cl)c1C(=O)OCc1nnc(-c2ccccc2)o1 | -16.7 |
| Cl.OC(COCc1ccccc1)CN1CCN(Cc2ccc3c(c2)OCO3)CC1 (stereo not drawn) | -45 |
| CC1CCN(S(=O)(=O)c2cc(C(=O)N3CCN(c4ncccn4)CC3)ccc2Br)CC1 | -72.4 |
| COc1ccccc1-n1c(CCC(=O)O)ccc1-c1ccccc1 | -12.9 |
| O=C(Cc1ccccc1)NCC(=O)N1CCN(c2ccccc2)CC1 | 5.93 |
| Cc1cccn2c(=O)c(/C=C(\C#N)C(=O)NCc3ccco3)c(N3CCC(C(N)=O)CC3)nc12 | -43 |
| CCCOc1ccc(N2CC(C(=O)Nc3ccccc3F)CC2=O)cc1 (stereo not drawn) | -3.15 |
| CN(CCc1ccccn1)Cc1ccc(Cl)cc1Cl | -64.3 |
| Cc1cc(C)c2c(n1)nn1c(N3CCN(c4ccccc4C)CC3)cc(C)nc21 | 7.78 |
| CCCn1c2ccccc2c2cnn(CC(=O)NCCCN3CCCCC3)c(=O)c21 | -53.4 |
| Cc1ccnc(NC(=O)C2CCCN(c3ncnc4c3nc3n4CCCCC3)C2)c1 (stereo not drawn) | -45.6 |
| COc1ccc(NS(=O)(=O)c2cccc(C(=O)N3CCCCCCC3)c2)cc1 | -28.9 |
| CN(Cc1nc2ccccc2n1C)S(=O)(=O)c1ccc(Cl)cc1 | 3.21 |
| c1cc(-c2sc(-c3ccncc3)c(-c3ccncc3)c2-c2ccncc2)ccn1 | -66.6 |
| COc1ccc(S(=O)(=O)N2CCc3ccccc32)cc1C(=O)N1CCN(C=O)CC1 | -2.51 |
| CCOc1ccccc1NC(=O)NC1CC2CCCC(C1)N2Cc1nnnn1CCc1ccccc1 (stereo not drawn) | -5.67 |
